This passage reports inhibition of ligand binding results from PubChem BioAssay AID1211 (NMMLSC, 2008).

Each structure is given as a SMILES string. The source made the active and inactive calls. The rule behind the calls is not given here.

Chain of Estrogen receptor (Homo sapiens) (P03372 whole entry, looked up): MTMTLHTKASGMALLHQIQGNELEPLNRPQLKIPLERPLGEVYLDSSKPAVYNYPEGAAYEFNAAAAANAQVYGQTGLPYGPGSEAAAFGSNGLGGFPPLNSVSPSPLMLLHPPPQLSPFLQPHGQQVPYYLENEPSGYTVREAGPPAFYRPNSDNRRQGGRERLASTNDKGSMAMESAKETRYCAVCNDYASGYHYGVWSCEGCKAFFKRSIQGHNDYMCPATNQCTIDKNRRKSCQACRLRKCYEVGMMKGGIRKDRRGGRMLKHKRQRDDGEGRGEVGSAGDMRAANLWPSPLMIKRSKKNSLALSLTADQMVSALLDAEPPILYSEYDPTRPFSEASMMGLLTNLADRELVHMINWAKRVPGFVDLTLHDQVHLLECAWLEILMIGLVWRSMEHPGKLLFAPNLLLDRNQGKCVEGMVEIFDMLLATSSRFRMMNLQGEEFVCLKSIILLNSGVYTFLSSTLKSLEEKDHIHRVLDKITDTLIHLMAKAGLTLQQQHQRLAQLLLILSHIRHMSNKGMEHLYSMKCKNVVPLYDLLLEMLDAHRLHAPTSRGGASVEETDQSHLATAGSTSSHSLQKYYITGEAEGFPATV

This experiment concerns the target Estrogen receptor (Homo sapiens) (UniProt P03372). The experiment in a line: ERalpha ligand binders by competition, primary screen, cell-based, Cos7 ERalpha-GFP, flow cytometry (AID 1211).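 Note: 0% = DMSO vehicle wells and 100% = no E2-Alexa633 signal left.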 The conditions noted are these: fluorescent ligand competition, at 10 µM, stronger effect = higher value. (Flow cytometry measures light scatter and fluorescence of single cells or particles in a stream.)
As for `COc1ccc(NC2=CC(c3cccc(OC)c3)N(c3ccc(OC)cc3)C2=O)cc1` (stereo not drawn), the inhibition of ligand binding is 48% (inactive). The same measure for `COc1ccc(CCn2c(SCC(=O)Nc3cc(C)on3)nc3ccsc3c2=O)cc1OC`: 33% (inactive). Next, `Cc1ccc2c(c1)C1C=CCC1C(C(=O)O)N2` (stereo not drawn): 0% (inactive); `O=C(O)c1ccc2c(c1)C1C=CCC1C(c1cc3c(cc1Br)OCO3)N2` (stereo not drawn): 79% (active); `Clc1ccc2c(c1)[C@H]1OCC[C@H]1[C@@H](c1ccco1)N2`: 0% (inactive). As to `Cc1ccc(S(=O)(=O)Cc2ccc(C(=O)O)o2)cc1`, the inhibition of ligand binding is 34% (inactive). The same measure for `CCOc1cc2c(c([N+](=O)[O-])c1)NC(c1ccccc1)C1CC=CC21` (stereo not drawn): 12% (inactive); for `CCCCc1cc2c(=O)c(-c3ccccn3)coc2cc1O`: 1% (inactive); for `CCc1cc2c3c(c(=O)oc2cc1OCC(=O)OC)CCCC3`: 3% (inactive). For the molecule `CCNC(=O)N1c2ccc(OCC)cc2C(C)=CC1(C)C`, the inhibition of ligand binding is 10% (inactive).

Turning to `Cc1cc(C(C)CO)cc(C(C)(C)C)c1O` (stereo not drawn), the inhibition of ligand binding is 21% (inactive). Next, `CCC(Oc1ccc2c3c(c(=O)oc2c1C)CCC3)C(=O)OC` (stereo not drawn): 15% (inactive). The same measure for `CCCNC(=O)c1ccc2c(c1)C1C3CCC(C3)C1C(c1ccccc1)N2` (stereo not drawn): 67% (active); for `CCOc1cc2c(c([N+](=O)[O-])c1)NC(c1ccc(Br)cc1)C1CC=CC21` (stereo not drawn): 0% (inactive); for `Cc1noc(C)c1CSCC(=O)OCC(=O)Nc1sccc1C#N`: 2% (inactive). Next, `Cc1nn(-c2ccccc2)c2sc(C#N)c(N)c12`: 17% (inactive); `COc1cccc(-c2[nH]nc3c2C(c2ccoc2)C(C#N)=C(N)O3)c1` (stereo not drawn): 23% (inactive); `CC(=O)c1ccc(N2Cc3ccccc3C2)cc1`: 8% (inactive). Regarding `COc1cc2c(cc1OC)CC(C)(C)N(Cc1ccco1)C2`, the inhibition of ligand binding is 0% (inactive). In the case of `O=C(O)c1cc(Cl)c2c(c1)[C@@H]1C=CC[C@@H]1[C@H](c1ccc(S(=O)(=O)N3CCOCC3)cc1)N2`, the inhibition of ligand binding was 42% (inactive). As to `O=c1c(C(c2ccc(O)cc2)c2c(O)nc3n(c2=O)CCS3)c(O)nc2n1CCS2`, the inhibition of ligand binding was 7% (inactive). For the molecule `CC(=O)NC12CC3CC(C1)CC(C(=O)OCC(=O)Nc1ncc(Cl)c(C)c1Cl)(C3)C2`, the inhibition of ligand binding is 21% (inactive). Regarding `O=C(Nc1cc(C(F)(F)F)ccc1N1CCOCC1)C1Cc2ccccc2CN1C(=O)c1ccco1` (stereo not drawn), the inhibition of ligand binding was 56% (inactive). The same measure for `CCOc1ccc(NS(=O)(=O)c2ccc3c(c2)[C@H]2C=CC[C@H]2[C@@H](c2cccc([N+](=O)[O-])c2)N3)cc1`: 0% (inactive); for `Fc1ccc2c(c1)C1C=CCC1C(c1cc3c(cc1Br)OCO3)N2` (stereo not drawn): 84% (active). Turning to `CCOc1ccc(NS(=O)(=O)c2ccc3c(c2)[C@H]2C=CC[C@H]2[C@@H](c2ccc(C(=O)O)cc2)N3)cc1`, the inhibition of ligand binding is 66% (active).

In the case of `CCOC(=O)c1ccc2c(c1)C1C=CCC1C(c1cccc([N+](=O)[O-])c1)N2` (stereo not drawn), the inhibition of ligand binding was 21% (inactive).

Regarding `CC(=O)Oc1ccc(C2Nc3c(C(=O)O)ccc([N+](=O)[O-])c3C3C=CCC32)cc1` (stereo not drawn), the inhibition of ligand binding was 85% (active). The same measure for `COc1cccc2sc(Nc3nnc(-c4ccc(F)cc4)o3)nc12`: 17% (inactive). The same measure for `COc1ccc(CNC(=O)COC(=O)c2cc(-c3ccco3)nc3ccccc23)cc1`: 20% (inactive); for `O=c1oc2cc(O)ccc2c2c1CCC2`: 0% (inactive); for `Nc1ccc(-c2nc3c(Cl)c(N)ccc3[nH]2)cc1`: 14% (inactive).

On to `COc1ccccc1C1Nc2c(C(=O)O)cccc2C2C3CCC(C3)C12` (stereo not drawn), for which the inhibition of ligand binding is 19% (inactive).

Take `COc1ccc(-n2cc3c(c(C#N)c2=N)CC(C)(C)CC3=O)cc1`: the inhibition of ligand binding is 29% (inactive). Next, `Cc1ccc(OCc2ccoc2C(=O)O)cc1C`: 0% (inactive). The same measure for `CCCCc1cc(=O)oc2c(C)c(O)ccc12`: 0% (inactive); for `O=C(O)C1Nc2c(O)cccc2C2C=CCC12` (stereo not drawn): 6% (inactive). Consider `Oc1ccc2c(c1)c1c3n2CCNC3CCC1` (stereo not drawn), for which the inhibition of ligand binding is 0% (inactive).
